Data from PubChem BioAssay AID588689 (Southern Research Specialized Biocontainment Screening …, 2011).
The campaign covered roughly 340,000 compounds. About 1,000 (0.29%) were called active. No stated cut-off is given here; in the data, inconclusive means inhibition above about 29% without an active follow-up result; inactive means below that. Not all results are given here. Measured potencies and affinities stand elsewhere.

Target: Genome polyprotein (Dengue virus type 2 (strain 16681-PDK53)) (UniProt P29991)
Experiment: flavivirus cap methylation enzyme inhibition – biochemical, confirmation dose response, primary screen (AID 588689)
Details: Dengue-2 NS5 methyltransferase capping enzyme assay, at 25 µM, stronger effect = higher value
[1] = measured here: pilot screen replicate inhibition

Sequence of Genome polyprotein (Dengue virus type 2 (strain 16681-PDK53)) (P29991 whole entry, looked up): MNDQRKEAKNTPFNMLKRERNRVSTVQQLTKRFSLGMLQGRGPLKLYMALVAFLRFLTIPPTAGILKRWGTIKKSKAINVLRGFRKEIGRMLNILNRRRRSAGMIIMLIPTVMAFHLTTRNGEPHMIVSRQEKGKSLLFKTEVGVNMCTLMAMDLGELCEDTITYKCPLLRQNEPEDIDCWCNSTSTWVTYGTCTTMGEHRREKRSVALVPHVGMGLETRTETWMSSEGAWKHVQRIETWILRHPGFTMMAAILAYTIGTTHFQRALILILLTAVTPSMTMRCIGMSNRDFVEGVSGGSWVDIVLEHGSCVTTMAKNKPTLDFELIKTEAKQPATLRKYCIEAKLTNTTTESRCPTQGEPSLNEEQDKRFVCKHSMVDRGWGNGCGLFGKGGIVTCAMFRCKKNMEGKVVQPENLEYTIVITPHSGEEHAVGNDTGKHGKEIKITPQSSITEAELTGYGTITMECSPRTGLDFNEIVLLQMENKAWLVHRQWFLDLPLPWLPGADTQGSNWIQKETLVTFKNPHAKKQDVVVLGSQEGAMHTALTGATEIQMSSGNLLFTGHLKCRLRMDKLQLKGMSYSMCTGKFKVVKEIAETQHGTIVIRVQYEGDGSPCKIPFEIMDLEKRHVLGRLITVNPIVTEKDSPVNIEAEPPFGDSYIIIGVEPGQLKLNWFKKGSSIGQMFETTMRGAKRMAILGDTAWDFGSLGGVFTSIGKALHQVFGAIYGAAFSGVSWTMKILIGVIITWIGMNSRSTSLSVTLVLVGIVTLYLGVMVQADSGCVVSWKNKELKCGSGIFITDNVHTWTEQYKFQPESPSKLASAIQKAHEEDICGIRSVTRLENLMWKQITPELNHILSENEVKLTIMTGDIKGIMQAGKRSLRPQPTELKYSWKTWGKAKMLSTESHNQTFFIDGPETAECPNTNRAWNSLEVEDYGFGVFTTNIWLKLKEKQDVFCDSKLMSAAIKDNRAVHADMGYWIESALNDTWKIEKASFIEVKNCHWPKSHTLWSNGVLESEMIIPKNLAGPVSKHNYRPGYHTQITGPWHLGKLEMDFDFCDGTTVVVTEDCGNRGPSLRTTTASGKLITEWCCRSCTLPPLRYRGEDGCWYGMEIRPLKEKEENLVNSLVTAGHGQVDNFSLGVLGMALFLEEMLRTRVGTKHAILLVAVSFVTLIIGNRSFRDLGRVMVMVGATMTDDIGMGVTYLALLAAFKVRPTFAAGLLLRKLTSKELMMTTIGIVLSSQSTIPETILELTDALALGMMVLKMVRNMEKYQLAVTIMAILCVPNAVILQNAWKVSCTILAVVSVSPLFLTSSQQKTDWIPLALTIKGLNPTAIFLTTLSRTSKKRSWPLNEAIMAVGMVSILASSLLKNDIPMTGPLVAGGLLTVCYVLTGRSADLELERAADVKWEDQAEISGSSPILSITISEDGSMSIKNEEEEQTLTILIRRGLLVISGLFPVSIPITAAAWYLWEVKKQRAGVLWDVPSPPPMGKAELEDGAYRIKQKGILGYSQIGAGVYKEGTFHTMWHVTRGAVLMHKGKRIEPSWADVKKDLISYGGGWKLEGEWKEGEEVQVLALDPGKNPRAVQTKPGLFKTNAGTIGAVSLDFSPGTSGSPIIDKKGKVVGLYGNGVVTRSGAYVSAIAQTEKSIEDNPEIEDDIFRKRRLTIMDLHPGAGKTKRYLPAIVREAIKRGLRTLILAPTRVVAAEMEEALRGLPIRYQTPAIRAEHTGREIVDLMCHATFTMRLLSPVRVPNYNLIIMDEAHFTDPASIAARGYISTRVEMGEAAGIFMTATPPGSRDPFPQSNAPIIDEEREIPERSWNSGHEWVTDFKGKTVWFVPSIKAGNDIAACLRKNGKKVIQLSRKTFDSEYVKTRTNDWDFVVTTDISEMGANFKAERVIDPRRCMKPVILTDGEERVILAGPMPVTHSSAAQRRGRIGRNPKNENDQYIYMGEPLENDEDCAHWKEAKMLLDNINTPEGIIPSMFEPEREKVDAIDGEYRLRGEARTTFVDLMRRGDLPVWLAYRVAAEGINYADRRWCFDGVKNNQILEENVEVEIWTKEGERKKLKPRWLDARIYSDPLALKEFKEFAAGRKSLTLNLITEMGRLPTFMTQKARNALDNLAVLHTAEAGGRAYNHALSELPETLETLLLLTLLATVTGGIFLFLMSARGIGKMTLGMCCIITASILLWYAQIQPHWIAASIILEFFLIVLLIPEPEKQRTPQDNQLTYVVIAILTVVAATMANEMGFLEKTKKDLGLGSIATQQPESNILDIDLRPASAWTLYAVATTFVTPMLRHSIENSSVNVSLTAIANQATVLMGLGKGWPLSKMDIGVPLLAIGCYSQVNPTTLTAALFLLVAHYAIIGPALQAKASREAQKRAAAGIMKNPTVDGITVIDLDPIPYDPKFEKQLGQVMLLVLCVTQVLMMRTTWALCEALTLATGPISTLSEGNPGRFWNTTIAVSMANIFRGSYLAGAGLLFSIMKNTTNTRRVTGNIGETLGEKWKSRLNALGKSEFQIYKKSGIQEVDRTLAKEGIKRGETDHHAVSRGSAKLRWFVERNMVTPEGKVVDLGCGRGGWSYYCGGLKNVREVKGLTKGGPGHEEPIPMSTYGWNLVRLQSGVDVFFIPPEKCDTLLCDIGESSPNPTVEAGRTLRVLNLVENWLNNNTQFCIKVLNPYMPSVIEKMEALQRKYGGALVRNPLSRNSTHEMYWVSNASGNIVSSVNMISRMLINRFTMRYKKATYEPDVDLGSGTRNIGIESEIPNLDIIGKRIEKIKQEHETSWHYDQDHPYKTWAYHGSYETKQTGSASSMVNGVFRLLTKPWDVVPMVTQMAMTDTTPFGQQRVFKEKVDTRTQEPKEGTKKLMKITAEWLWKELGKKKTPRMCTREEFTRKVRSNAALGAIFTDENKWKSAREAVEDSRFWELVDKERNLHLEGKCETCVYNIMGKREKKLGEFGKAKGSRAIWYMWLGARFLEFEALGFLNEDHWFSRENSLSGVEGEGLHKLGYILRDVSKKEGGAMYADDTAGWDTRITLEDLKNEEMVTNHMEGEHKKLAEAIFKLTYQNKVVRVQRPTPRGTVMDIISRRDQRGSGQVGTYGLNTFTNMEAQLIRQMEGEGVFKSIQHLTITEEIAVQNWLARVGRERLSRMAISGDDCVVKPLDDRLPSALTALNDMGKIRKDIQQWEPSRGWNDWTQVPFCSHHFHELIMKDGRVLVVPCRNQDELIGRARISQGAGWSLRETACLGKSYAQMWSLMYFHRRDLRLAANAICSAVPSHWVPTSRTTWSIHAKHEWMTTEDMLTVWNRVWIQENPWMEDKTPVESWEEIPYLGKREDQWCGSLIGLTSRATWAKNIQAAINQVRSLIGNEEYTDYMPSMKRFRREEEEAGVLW

Row | Structure (SMILES) | inhibition | inhibition [1]
1 | S=C(NCCc1c[nH]c2ccccc12)NC1CC1 | 2.32% (inactive) | –
2 | N#C/C(=C\c1ccc([N+](=O)[O-])cc1)C(=O)Nc1ccccc1O | 8.94% (inactive) | –
3 | Brc1ccc(-c2nnc3n2CCCCC3)cc1 | -4.77% (inactive) | –
4 | Cc1ccccc1CSCCNC(=O)COc1ccc(Cl)cc1 | -3.24% (inactive) | –
5 | Cc1occc1C(=O)NNC(=O)c1ccccc1[N+](=O)[O-] | 1.62% (inactive) | –
6 | CCC(=O)N1CCc2cc(Br)cc(S(=O)(=O)NCc3ccco3)c21 | 0% (inactive) | –
7 | O=C(O)c1ccccc1C(=O)c1ccc(Cl)cc1 | 1.15% (inactive) | –
8 | CC(=O)C1=C(O)C(=O)OC1c1ccc(C)cc1 (stereo not drawn) | -9.38% (inactive) | –
9 | O=C1OC(c2ccc(Cl)cc2)/C(=C(/O)c2ccccc2)C1=O (stereo not drawn) | 28.1% (inactive) | –
10 | CC(=O)C1=C(O)C(=O)OC1c1ccc(Cl)cc1 (stereo not drawn) | -3.11% (inactive) | –
11 | CC(=O)Nc1ccc(S(=O)(=O)N2CCC(N3CCCCCC3)CC2)cc1 | -3.4% (inactive) | –
12 | CCOc1ccc(NC(=O)C2=NN(c3ccccc3)C(=O)CC2)cc1S(=O)(=O)N1CCCCC1 | -4.38% (inactive) | –
13 | COc1cccc(N2CC(O)Cn3c2nc2c3c(=O)[nH]c(=O)n2C)c1 (stereo not drawn) | -3.08% (inactive) | –
14 | COc1ccc(NC(=O)c2ccc(S(=O)(=O)N3CC(C)OC(C)C3)cc2)cc1 (stereo not drawn) | 3.36% (inactive) | –
15 | CN(CC(=O)Nc1ccc(S(=O)(=O)N(C)C)cc1)Cc1ccc(C(F)(F)F)cc1 | 2.22% (inactive) | –
16 | O=C(c1cc(O)c(O)c([N+](=O)[O-])c1)c1ccccc1F | -7.33% (inactive) | –
17 | O=[N+]([O-])c1cccc(C=Nc2cccc3ccccc23)c1O | 14.3% (inactive) | –
18 | Nc1ccc(N=Nc2ccccc2)cc1[N+](=O)[O-] | -3.11% (inactive) | –
19 | Nc1ccc(-c2ccc(N)c([N+](=O)[O-])c2)cc1[N+](=O)[O-] | -9.54% (inactive) | –
20 | O=[N+]([O-])c1ccccc1N=Nc1ccc(O)cc1 | 0% (inactive) | –
21 | COc1cc(CN(C)Cc2cccc3ccccc23)cc([N+](=O)[O-])c1O | 11.1% (inactive) | 0.595%
22 | Cc1cc(Nc2ccccc2C(=O)O)n2ncnc2n1 | 6.29% (inactive) | –
23 | Cn1c(N)c(S(=O)(=O)N2CCN(c3ccccc3F)CC2)c(=O)n(C)c1=O | -7.15% (inactive) | –
24 | CC(C)CC(=O)Nc1ccc(C(=O)COC(=O)C2CCC2)cc1 | -0.65% (inactive) | –

Row | Structure (SMILES) | inhibition | inhibition [1]
25 | O=C1C2C3C=CC(C4CC34)C2C(=O)N1Cc1ccco1 (stereo not drawn) | -2.18% (inactive) | –
26 | CSCCC(NS(=O)(=O)c1ccc(F)cc1)C(=O)NCc1ccc(S(N)(=O)=O)cc1 (stereo not drawn) | 3.04% (inactive) | –
27 | C=CCn1c(SCC(=O)NC2CCCC2)nnc1-c1ccncc1 | -3.89% (inactive) | –
28 | CCc1ccc(S(=O)(=O)/N=C2\C=C(Nc3ccc(O)cc3)C(=O)c3ccccc32)cc1 | 8.96% (inactive) | –
29 | Cc1ccccc1NC1=C/C(=N\S(=O)(=O)c2cccs2)c2ccccc2C1=O | 63.2% (inactive) | –
30 | Cc1ccc(S(=O)(=O)Nc2ccc3ncccc3c2[N+](=O)[O-])cc1 | -1.93% (inactive) | –
31 | Cc1ccc(S(=O)(=O)Nc2ccc3cc([N+](=O)[O-])ccc3c2[N+](=O)[O-])cc1 | -2.33% (inactive) | –
32 | CCc1ccc(S(=O)(=O)Nc2ccccn2)cc1 | -5.27% (inactive) | -6.09%
33 | Cc1cc(C)c(S(=O)(=O)/N=C2\C=C(NS(=O)(=O)c3ccccc3)C(=O)c3ccccc32)c(C)c1 | 25.3% (inactive) | –
34 | Cc1ccc(NC2=C/C(=N/S(=O)(=O)c3cccs3)c3ccccc3C2=O)cc1 | 1.1% (inactive) | –
35 | Cc1ccc(Nc2nnc(SC(C)C(=O)NCC3CCCO3)s2)cc1C (stereo not drawn) | 4.44% (inactive) | –
36 | CCc1ccc(N(C(=O)C(F)(F)F)C(C(=O)NC2CCCCC2)c2ccncc2)cc1 (stereo not drawn) | 0.69% (inactive) | –
37 | Cc1n[nH]c(C)c1CCCCOc1ccccc1[N+](=O)[O-] | -3.29% (inactive) | -1.21%
38 | CSc1nnc(C)c(=O)n1COC(=O)COc1ccccc1F | 9.2% (inactive) | –
39 | COc1ccc(CCn2c(C)c(C(C)=O)c3cc(OC(=O)c4ccco4)ccc32)cc1OC | -1.6% (inactive) | –
40 | COc1ccccc1-n1c(CNC(=O)c2ccc(S(=O)(=O)N3CCOCC3)cc2)n[nH]c1=S | -4.46% (inactive) | –
41 | C=C(C)CN1C(=O)c2ccccc2C1=O | 2.04% (inactive) | –
42 | CC(=O)N1N=C(c2ccc(C)o2)CC1c1ccc(Br)cc1 (stereo not drawn) | -4.86% (inactive) | –
43 | COc1cc2c(cc1OC)C(COc1cccc(C(F)(F)F)c1)NCC2 (stereo not drawn) | 6.97% (inactive) | –
44 | CCCCOc1ccc(C(=O)NCC(=O)NC2CC2)cc1 | 1.44% (inactive) | –
45 | CCOC(=O)c1nc[nH]c1C | -4.86% (inactive) | –
46 | CC(=O)OC1(C)C=Cc2ccccc2C1=NS(=O)(=O)c1ccccc1 (stereo not drawn) | 4% (inactive) | –
47 | CN1C/C(=N\S(=O)(=O)c2ccccc2)N(C)C1=O | -4.44% (inactive) | –
48 | COc1ccc(S(=O)(=O)/N=C2\C=C(Nc3ccc(O)cc3)C(=O)c3ccccc32)cc1 | 10.3% (inactive) | –

Row | Structure (SMILES) | inhibition | inhibition [1]
49 | Cc1ccc(S(=O)(=O)Nc2ccccc2-c2ccccc2)cc1 | -9.37% (inactive) | –
50 | Cc1ccc(S(=O)(=O)Nc2ccccc2C(N)=O)cc1 | -8.11% (inactive) | -8.21%
51 | CC(C)c1ccc(-c2csc3nc[nH]c(=O)c23)cc1 | -4.66% (inactive) | –
52 | Cc1ccc(S(=O)(=O)/N=C2\C=C(NS(=O)(=O)c3ccccc3)C(=O)c3ccccc32)c(C)c1 | 13.1% (inactive) | –
53 | Cc1ccc(NC2=C/C(=N\S(=O)(=O)c3cccs3)c3ccccc3C2=O)c(C)c1 | 12.8% (inactive) | –
54 | O=[N+]([O-])c1cc(C(F)(F)F)ccc1-n1nnc2ccccc21 | 1.31% (inactive) | –
55 | Cc1cc2cc(CNC(=O)Nc3cccc(Cl)c3)ccc2n1C | 22.2% (inactive) | –
56 | COCCNc1nnc(SCC(=O)NC(=O)c2ccc(Cl)cc2)s1 | 2.89% (inactive) | –
57 | COc1ccc(OC)c(NC(=O)c2cccc(N3C(=O)C4C5CCC(C5)C4C3=O)c2)c1 (stereo not drawn) | -6.74% (inactive) | –
58 | CCOC(=O)CCC(NC(=O)CCC(=O)NC(CCC(=O)OCC)C(=O)OCC)C(=O)OCC (stereo not drawn) | -7.26% (inactive) | –
59 | O=C(CNC(=O)c1ccccc1F)NCCN1C(=O)S/C(=C\c2ccc3c(c2)OCO3)C1=O | -1.45% (inactive) | –
60 | O=C(c1ccc(CS(=O)c2ccc(F)cc2)o1)N1CCN(C2CCCCC2)CC1 (stereo not drawn) | -10.8% (inactive) | –
61 | Cc1[nH]c(=O)[nH]c(=O)c1CSc1nnc([C@@H](NC(=O)OC(C)(C)C)C(C)C)o1 | 0.56% (inactive) | –
62 | C/C(=N\NS(=O)(=O)c1ccc(C(C)(C)C)cc1)c1ccccc1 | -0.98% (inactive) | –
63 | Cc1ccc(S(=O)(=O)/N=C2\C=C(Nc3ccc(O)cc3)C(=O)c3ccccc32)cc1 | -0.74% (inactive) | –
64 | CC(C)(C)c1ccc(S(=O)(=O)Nc2ccccn2)cc1 | 2.21% (inactive) | –
65 | COC(=O)C(C(C)=O)C1=C/C(=N\S(=O)(=O)c2ccc(C)cc2)c2ccccc2C1=O (stereo not drawn) | -8.06% (inactive) | –
66 | O=C(CCN1C(=O)C2CC=CCC2C1=O)Nc1cccc(S(=O)(=O)N2CCCCC2)c1 (stereo not drawn) | 0% (inactive) | –
67 | NC(=O)CSc1nnc(-c2cccs2)n1-c1ccccc1 | -6.45% (inactive) | –
68 | COCCN(C(=O)COC(=O)CCSc1ccc(F)cc1)c1c(N)n(Cc2ccccc2)c(=O)[nH]c1=O | -5.13% (inactive) | –
69 | COC(=O)C1(C(=O)OC)C(C(=O)c2ccccc2)C1c1ccccc1 (stereo not drawn) | 5.57% (inactive) | –
70 | COc1cc(SC)ccc1C(=O)Nc1cccc(S(=O)(=O)NC2=NCCCCC2)c1 | -1.45% (inactive) | –
71 | COc1ccc2nc3ccccc3nc2c1 | 18.8% (inactive) | –
72 | CCc1nc2ccc(C(=O)NCCc3ccco3)cc2nc1CC | -11.5% (inactive) | –

Row | Structure (SMILES) | inhibition | inhibition [1]
73 | COc1ccc2nc3c(nc2c1)CCCC3 | -8.49% (inactive) | –
74 | O=C(Nc1ccc(N2CCOCC2)cc1)c1ccc2nc(-c3ccco3)c(-c3ccco3)nc2c1 | 3.24% (inactive) | –
75 | O=C(Nc1cccc(C(F)(F)F)c1)c1ccc2nc(-c3ccco3)c(-c3ccco3)nc2c1 | 21.6% (inactive) | –
76 | COCCNC(=O)Nc1ccc2nc(-c3cccs3)c(-c3cccs3)nc2c1 | -17.7% (inactive) | –
77 | CCCNC(=O)c1ccc2nc(-c3ccccc3)c(-c3ccccc3)nc2c1 | -0.8% (inactive) | –
78 | O=C(Nc1ccc(N2CCOCC2)cc1)Nc1ccc2nc(-c3ccco3)c(-c3ccco3)nc2c1 | 13.6% (inactive) | –
79 | Cc1ccccc1NC(=O)Cc1cccs1 | -7.91% (inactive) | -5.49%
80 | COc1cc2c(cc1OC)CC(C(=O)NCc1ccccc1)NC2 (stereo not drawn) | -4.57% (inactive) | –
81 | O=C(C1CCCN(S(=O)(=O)c2ccccc2)C1)N1CCN(c2ccccc2)CC1 (stereo not drawn) | -6.74% (inactive) | –
82 | CCN(CC)C(=O)C1CCCN(C(=O)Nc2ccccc2)C1 (stereo not drawn) | -0.8% (inactive) | –
83 | CN(/N=C/c1ccc2c(c1)OCO2)c1ccccc1 | -8.15% (inactive) | –
84 | COc1cccc(-c2ncc3ccccc3c2COC(=O)c2cccs2)c1 | -7.94% (inactive) | –
85 | O=C(c1ccco1)N1CCN(S(=O)(=O)c2cccc(C(F)(F)F)c2)CC1 | 0% (inactive) | –
86 | O=C(c1ccc2nc(-c3ccco3)c(-c3ccco3)nc2c1)N1CCN(c2ccccc2)CC1 | 0% (inactive) | –
87 | COc1ccc(-c2nc3ccc(C(=O)NCCCN4CCOCC4)cc3nc2-c2ccc(OC)cc2)cc1 | -9.54% (inactive) | –
88 | O=C(c1ccccc1)c1ccc2nc(-c3ccco3)c(-c3ccco3)nc2c1 | 51.1% (inactive) | –
89 | CCc1nc2ccc(C(=O)NCc3ccco3)cc2nc1CC | -6.11% (inactive) | –
90 | O=C(NCCc1ccccc1)c1ccc2nccnc2c1 | 0% (inactive) | –
91 | Cc1nc2ccc(C(=O)O)cc2nc1C | -2.96% (inactive) | –
92 | O=C(Nc1ccccc1)c1ccc2nc(-c3ccco3)c(-c3ccco3)nc2c1 | 44.6% (inactive) | –
93 | O=C(O)c1ccc2nc(-c3ccccc3)c(-c3ccccc3)nc2c1 | -2.57% (inactive) | –
